From PubChem BioAssay
An excerpt weighted towards active compounds, which were near 2.7% of everything screened.
PfG6PD inh: PfG6PD (Plasmodium falciparum) enzyme inhibition; PfGluPho enzyme, NADPH resazurin-diaphorase fluorescence; inhibition, % at 20 µM; actives 0.78% (n = 350,000); AID 504690;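 active = inhibition reaching at least a set limit at 20 µM in the primary screen, cut at about 59% in these data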;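 note: 0% = DMSO wells with substrate and 100% = DMSO wells lacking glucose-6-phosphate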
FAS-TE inh: FAS thioesterase (human) inhibition; AID 602261; actives 0.67% (n = 360,000); P49327; recombinant FAS-TE, OMFH fluorogenic substrate, fluorescence endpoint; inhibition, % at 15 µM;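 active = compounds whose normalised, plate-corrected inhibition of enzyme fluorescence in the single-dose primary screen is 50% or more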;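 note: 0% = DMSO with enzyme and 100% = substrate without enzyme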
proKLK7 act: proKLK7 (human) activation, primary screen; purified proKLK7, EDANS-DABCYL substrate fluorescence; 100% is mature enzyme control, 0% vehicle; activation, % at 7 µM; actives 0.9% (n = 370,000); AID 652039;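 active = activation above the mean of all tested compounds plus 3 SD, computed per campaign excluding outliers beyond control limits, cut at about 13% in these data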
Neddylation inh: blocks human cullin neddylation; P61081+Q13564; AID 651699; TR-FRET cullin neddylation, biochemical; actives 0.58% (n = 360,000); calls only at 25 µM; in the data active = inhibition above about 36%
Target sequence (P61081 whole entry, looked up): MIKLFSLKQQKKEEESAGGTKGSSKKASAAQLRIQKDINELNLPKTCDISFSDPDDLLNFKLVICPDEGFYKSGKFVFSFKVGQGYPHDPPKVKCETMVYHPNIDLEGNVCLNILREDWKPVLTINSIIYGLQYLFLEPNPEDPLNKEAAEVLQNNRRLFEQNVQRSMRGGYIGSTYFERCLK
Target sequence (Q13564 whole entry, looked up): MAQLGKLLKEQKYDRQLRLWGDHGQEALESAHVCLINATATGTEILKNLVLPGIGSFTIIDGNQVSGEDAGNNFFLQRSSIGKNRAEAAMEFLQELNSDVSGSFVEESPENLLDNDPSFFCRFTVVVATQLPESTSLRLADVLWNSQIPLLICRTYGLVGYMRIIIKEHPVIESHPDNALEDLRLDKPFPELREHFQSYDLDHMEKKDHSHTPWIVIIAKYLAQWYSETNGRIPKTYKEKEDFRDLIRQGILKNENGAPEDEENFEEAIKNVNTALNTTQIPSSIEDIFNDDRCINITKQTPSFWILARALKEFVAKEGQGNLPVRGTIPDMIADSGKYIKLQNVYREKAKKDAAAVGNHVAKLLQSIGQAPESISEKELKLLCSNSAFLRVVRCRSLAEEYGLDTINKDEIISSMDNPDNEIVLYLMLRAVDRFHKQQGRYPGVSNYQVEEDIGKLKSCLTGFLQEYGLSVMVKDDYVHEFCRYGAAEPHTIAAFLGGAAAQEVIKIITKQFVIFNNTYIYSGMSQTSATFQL
proKLK7 act conf: proKLK7 activation, confirmation | shares compounds with proKLK7 act | purified proKLK7, EDANS-DABCYL substrate fluorescence; scaled: vehicle 0, mature enzyme 100 | activation, % at 7 µM | actives 68% (n = 3,200) | AID 686949;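 active = activation, as change over the incubation, above the mean of all tested compounds plus 3 SD, cut at about 13% in these data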
EDANS interfere: optically interferes with EDANS-DABCYL signal, flagging KLK7 hits. activation, % at 7 µM. actives 80% (n = 3,200). shares compounds with proKLK7 act. AID 686952. EDANS-DABCYL substrate fluorescence interference, no enzyme, 4 h; solvent 0%, active enzyme control 100%;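 active = activation above the all-compound mean plus 3 SD, ignoring values outside control-based bounds, cut at about 4.8% in these data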;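 note: value is the 4 h activation minus the activation read at time zero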
EDANS interf: optically interferes with EDANS-DABCYL fluorescence, kallikrein-7 activator counter-screen | shares compounds with proKLK7 act | EDANS-DABCYL peptide fluorescence interference, no enzyme | EC50, µM | actives 20% (n = 250);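 active = compounds that raise the fluorescence signal in this interference counterscreen, with EC50 at or below 10 µM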;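 note: intact quenched peptide substrate alone read at 355 nm excitation and 520 nm emission; signal is fluorescence gain from T0 to T4 after four hours at room temperature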
Starred values were filed as active, the others as inactive; i = inactive; · = no result shown.

SMILES	PfG6PD inh	FAS-TE inh	proKLK7 act	Neddylation inh	proKLK7 act conf	EDANS interfere	others
Cc1ccc(S(=O)(=O)NC[C@H]2O[C@@H](n3ccc(N)nc3=O)[C@H](O)[C@@H]2O)s1	7	-12	-1	i	·	·
Cc1c[nH]c2cccc(-c3ccc(OCc4ccccc4)cc3)c12	·	·	-1	·	·	·
CC(C)N(Cc1cn(Cc2ccccc2)nn1)S(=O)(=O)c1ccc(F)cc1Br	·	·	0	·	·	·
CNC(=S)NNC(=O)c1cccn(Cc2ccc(Cl)cc2Cl)c1=O	·	·	15*	·	30*	42*
COc1ccc(OC)c(/C=N/NC(=O)CN2CCSCC2)c1	-5	-11	24*	·	56*	47*	EDANS interf=i
CCc1cc(=O)oc2c3c(cc(OCC(=O)NCc4cccnc4)c12)OC(C)(C)CC3	15	1	18*	·	-70	-19
Cc1cc2nc(-c3ccc(SCc4ccccn4)nc3)[nH]c2cc1C	53	11	127*	·	25*	16*	EDANS interf=i
O=c1oc2ccc3ccccc3c2cc1-c1nc2ccccc2o1	-1	-3	-53	·	·	·
CCOC(=O)CC(=O)CSc1nc(C)cc(-c2cccnc2)c1C#N	-13	-4	35*	i	98*	72*	EDANS interf=5.5*
CN(C)c1ccc(-c2cccc3nccn23)cc1	·	-12	40*	·	70*	60*	EDANS interf=>70
CCOC(=O)COc1ccc2nsnc2c1Cl	-16	-6	38*	·	37*	41*
CC(C)CNC(=O)CC1Oc2ccccc2NC1=O (stereo unspecified)	·	·	0	·	·	·
CCN(CC)Cc1c(O)c(Cl)cc2c(C)c(C)c(=O)oc12	14	-6	58*	·	66*	83*
O=C(NNS(=O)(=O)c1ccccc1[N+](=O)[O-])c1cc2ccccc2cc1O	-4	0	14*	i	22*	20*
CCOC(=O)[C@@]12CCC3=C1N(CCC3)C(=O)[C@H](CC(=O)N1CCN(C(=O)C3CC3)CC1)C2	·	·	1	·	·	·
CCn1cc(-c2ccnc3cc(C(=O)O)nn23)c(C)n1	-11	-10	27*	·	73*	75*
N#Cc1nc(-c2cccs2)oc1N1CCOCC1	-4	-1	15*	·	40*	49*
CCCc1cc(NCCCCO)n2c(nc3ccccc32)c1C#N	16	-3	25*	·	-20	-12
COC(=O)C[C@@H]1CC[C@H]2[C@H](COc3ccc(NC(=O)c4ccc(OC)cc4)cc3C(=O)N2C)O1	·	·	0	·	·	·
COc1ccc(OC)c(/C=C/C(=O)OCC(=O)N2C(C)CCCC2C)c1 (stereo unspecified)	-5	2	13*	·	13*	15*
NC(=O)c1cccc2cc3ccccc3cc12	0	-3	53*	·	65*	72*
Cc1oc2c(CN3CCCC3)c(O)ccc2c(=O)c1-c1ccc(Br)cc1	2	-4	15*	·	35*	30*	EDANS interf=>69
Cc1nn(CCC(=O)NNC(=O)Nc2ccc(F)cc2)c(C)c1[N+](=O)[O-]	·	·	0	·	·	·
CCN1C(=O)c2cccc3c(S(=O)(=O)NCCc4c[nH]c5ccccc45)ccc1c23	1	19	15*	i	37*	55*
Cc1cc(C)c2cc3c(ccn3C3OC[C@H](O)[C@H](O)[C@H]3O)cc2n1 (stereo partly specified)	10	-1	23*	i	48*	47*
SMILES	PfG6PD inh	FAS-TE inh	proKLK7 act	Neddylation inh	proKLK7 act conf	EDANS interfere	others
CCOc1ccc(-c2cc(C(=O)OC)c3n(c2=O)CCC3)cc1	·	·	2	·	·	·
COc1ccc(/C=C/C(Cc2cccc(C(C)=O)c2)c2ccc(C)cc2)cc1 (stereo unspecified)	·	·	0	·	·	·
CNC(=O)c1ccc(Nc2nnc(-c3ccc(C(N)=O)cc3)c3ccccc23)cc1	-16	-4	133*	i	7	108*
N#Cc1cc(N2CCCCC2)c([N+](=O)[O-])cc1C#N	-3	27	0	i	·	·
Brc1ccc(-c2nc3ccc(Br)cn3c2Cc2ccccc2)cc1	·	20	-1	i	·	·
COc1cc(Cn2c3ccc(NC(=O)CCc4cccnc4)cc3c(=O)n2C)ccc1F	·	-8	16*	·	7	7.6*
CCOCCOC(=O)C1=C(C)NC2=C(C(=O)CC(c3cccs3)C2)C1c1ccsc1 (stereo unspecified)	-2	6	90*	·	-4	-1
O=C(NCc1ccccc1Cl)C1CCC(CNS(=O)(=O)c2cccc3cccnc23)CC1 (stereo unspecified)	·	·	0	·	·	·
COc1ccccc1C(=O)N1CCN(c2ccc(N3CCOCC3)nn2)CC1	-10	-4	-1	·	·	·
COC(=O)C1CCN(C(=O)CN2CCC(C(=O)c3ccc(C)cc3)CC2)CC1	·	·	0	·	·	·
CCC(=O)OCCNc1cc(SCCC(=O)OC)c2nonc2c1[N+](=O)[O-]	34	24	0	i	·	·
COc1cc2cc(C(=O)N3CCN(Cc4ccc5c(c4)OCO5)CC3)c(=O)oc2cc1OC	-4	-4	61*	·	68*	73*
CCCCOC(=O)c1c(C)oc2ccc(NS(=O)(=O)c3ccc4c5c(cccc35)C(=O)N4)cc12	4	49	2	i	·	·
CCOC(=O)c1c(C)n(-c2ccccc2)c2ccc(O)cc12	8	-1	1	i	·	·
O=C(OC12CCCN(C1)/C(=C/c1cccnc1)C2)C1CCCCC1 (stereo unspecified)	·	·	0	·	·	·
COC(=O)C1=CNC=C(C(=O)OC)C1c1ccccc1Cl	25	-5	66*	·	65*	75*
CCOC(=O)N1CCN(C(=O)C[C@H]2C[C@@]3(C(=O)OC)C(=C[C@H](C(C)C)O[C@@H]3C3CC3)N(CCc3ccc(OC)c(OC)c3)C2=O)CC1	·	·	0	·	·	·
O=S(=O)(c1ccccc1)N1CCN(S(=O)(=O)N2CCCCCC2)CC1	3	0	0	i	·	·
N#Cc1cnn2c3c(cnc12)C(=O)N1CCc2ccccc2C1C3 (stereo unspecified)	-36	2	77*	·	-181	-138
CCCCN1CCN(C(=O)C2CCCN(C(=O)c3ccc4c(c3)NC(=O)CS4)C2)CC1 (stereo unspecified)	·	·	1	·	·	·
CCOc1ccc(-c2csc(NC(=O)c3ccc(S(=O)(=O)N4CCc5ccccc5C4)cc3)n2)cc1	-13	32	1	i	·	·
COC(=O)c1c(C#N)c(N)nc2c1CCCC2	-11	-2	78*	·	72*	75*
Cc1cc(=O)oc2c3c4c(cc12)OCCN4CCC3	10	-9	70*	·	67*	64*
COc1ccc([C@@H]2[C@@H]3C(=O)N(C(C)(C)C)C(=O)[C@@H]3[C@]3(Cc4ccccc4)C(=O)N(c4ccc(OC)cc4)C(=O)N23)cc1	9	12	0	i	·	·
CC1(OC(=O)C2CCCC2)C(=O)C=C2C=C(c3ccsc3)N(c3ccccc3)C=C2C1=O (stereo unspecified)	54	0	1	i	·	·
